Screening data (PubChem)
NCOA2 inhibitor: inhibits human steroid receptor coactivator 2 | Q15596 | HEK293 GAL4-SRC2 luciferase reporter, luminescence | inhibition, % at 9 µM | 0.17% of 370,000 active | AID 651957;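 active = inhibition above the mean inhibition of all tested compounds plus 3 SD, set per campaign, cut at about 52% in these data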
COUP-TFII inh: blocks human COUP-TFII nuclear receptor; P24468; HEK293T NGFI-A luciferase reporter, luminescence; inhibition, % at 8.6 µM; 0.7% of 370,000 active;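 active = inhibition above a per-plate cutoff, mean inhibition of test wells between control levels plus 3 SD, cut at about 38% in these data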;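 also: cells cotransfected with COUP-TFII expression vector driving the NGFI-A reporter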
NCOA1 inh: inhibits human SRC1 coactivator; Q15788; HEK293 GAL4-SRC1 luciferase reporter, luminescence; inhibition, % at 3.6 µM; 0.12% of 360,000 active; AID 588354;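 active = inhibition above the campaign mean plus 3 SD, with each screening campaign given its own cutoff, cut at about 60% in these data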
Target sequence (Q15788 whole entry, looked up, the tested form may be a part): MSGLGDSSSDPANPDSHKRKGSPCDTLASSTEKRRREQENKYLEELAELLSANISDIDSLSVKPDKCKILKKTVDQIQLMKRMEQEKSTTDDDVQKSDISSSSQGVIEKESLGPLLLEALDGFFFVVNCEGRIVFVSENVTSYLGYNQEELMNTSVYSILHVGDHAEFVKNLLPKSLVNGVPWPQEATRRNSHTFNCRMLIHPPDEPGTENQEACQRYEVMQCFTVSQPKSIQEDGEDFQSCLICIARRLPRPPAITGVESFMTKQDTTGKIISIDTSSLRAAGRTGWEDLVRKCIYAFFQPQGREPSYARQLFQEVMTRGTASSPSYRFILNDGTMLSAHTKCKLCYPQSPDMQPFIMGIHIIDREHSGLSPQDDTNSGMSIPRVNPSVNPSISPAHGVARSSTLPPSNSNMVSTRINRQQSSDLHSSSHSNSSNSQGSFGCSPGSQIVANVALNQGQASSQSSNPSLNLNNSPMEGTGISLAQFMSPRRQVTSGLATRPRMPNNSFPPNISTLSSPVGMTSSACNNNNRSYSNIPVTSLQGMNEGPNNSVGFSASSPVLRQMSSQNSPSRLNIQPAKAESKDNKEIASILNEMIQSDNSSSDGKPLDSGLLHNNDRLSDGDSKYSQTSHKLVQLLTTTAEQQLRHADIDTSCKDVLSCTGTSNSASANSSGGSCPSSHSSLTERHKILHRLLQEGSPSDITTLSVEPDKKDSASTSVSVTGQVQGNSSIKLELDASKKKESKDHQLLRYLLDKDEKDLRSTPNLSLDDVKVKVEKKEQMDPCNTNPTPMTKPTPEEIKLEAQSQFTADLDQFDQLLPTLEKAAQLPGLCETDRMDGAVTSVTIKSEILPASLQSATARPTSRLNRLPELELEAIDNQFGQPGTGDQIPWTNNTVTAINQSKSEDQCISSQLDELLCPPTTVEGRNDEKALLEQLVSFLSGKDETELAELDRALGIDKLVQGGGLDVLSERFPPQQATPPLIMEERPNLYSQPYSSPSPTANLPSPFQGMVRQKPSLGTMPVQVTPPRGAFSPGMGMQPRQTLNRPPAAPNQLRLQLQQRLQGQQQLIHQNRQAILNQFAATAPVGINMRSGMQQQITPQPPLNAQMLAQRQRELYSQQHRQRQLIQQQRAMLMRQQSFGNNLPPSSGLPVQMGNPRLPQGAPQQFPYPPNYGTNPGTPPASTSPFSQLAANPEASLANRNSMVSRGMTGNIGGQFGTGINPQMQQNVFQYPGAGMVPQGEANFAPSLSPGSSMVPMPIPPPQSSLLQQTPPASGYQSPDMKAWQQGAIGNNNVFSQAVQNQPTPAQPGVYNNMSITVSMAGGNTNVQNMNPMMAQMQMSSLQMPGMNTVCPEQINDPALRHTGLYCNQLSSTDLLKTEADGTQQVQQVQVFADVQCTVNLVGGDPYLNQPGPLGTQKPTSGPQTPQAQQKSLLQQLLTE
SRC3 inh: human NCOA3 inhibition | Q9Y6Q9 | HEK293 GAL4-SRC3 luciferase reporter, luminescence | inhibition, % at 3.6 µM | 0.17% of 360,000 active | AID 588352;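 active = inhibition above a per-campaign cutoff, the mean of all compounds plus 3 SD, cut at about 60% in these data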;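 also: higher means less SRC3-driven luciferase light from the GAL4 reporter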
LRH-1 inv ag: suppresses constitutive activity of human LRH-1; O00482; HEK293T StAR-luciferase reporter, LRH-1 transfected, 24 h; inhibition, % at 3.6 µM; 0.13% of 360,000 active; AID 602396;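 active = inhibition above the mean inhibition of all tested compounds plus 3 SD, cut at about 73% in these data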
Gal4-VP16 ctr: inhibits VP16 reporter, flagging COUP-TFII antagonist hits | HEK293 Gal4-VP16 luciferase reporter, luminescence | shares compounds with COUP-TFII inh | 25% of 2,500 active | inhibition, % at 8.5 µM | AID 687007; in the data active = inhibition above about 13%
COUP-TFII conf: confirmation of human COUP-TFII (NR2F2) inhibitors; shares compounds with COUP-TFII inh; HEK293 NGFI-A luciferase reporter, luminescence; inhibition, % at 8.5 µM; 45% of 2,500 active; AID 687008;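 active = mean inhibition over three repeats above a set limit taken from the earlier primary screen, cut at about 38% in these data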
Hits are given with their value; . = inactive; / = no result given. Sampled rows, rich in hits. Any-hit rate of the full collection: about 0.83%.

SMILES	NCOA2 inhibitor	COUP-TFII inh	NCOA1 inh	SRC3 inh	LRH-1 inv ag	Gal4-VP16 ctr	COUP-TFII conf
CCN1CCN(C(=O)c2cc(COc3ccc4ncccc4c3)on2)CC1	.	38	.	.	.	.	.
O=C(N/N=C/c1sc(N2CCOCC2)nc1-c1ccccc1)c1cccc(S(=O)(=O)N2CCCC2)c1	.	38	65	76	86	.	67
Cc1ccc(Cl)cc1N1CCN(C(=O)CSc2nnc3n2C(C)(C)Cc2ccccc2-3)CC1	.	63.1	.	.	.	.	49.6
C=CCNC(=O)C1CCN(c2cncnc2)CC1	.	.	/	/	/	/	/
CCOc1ccc(CCNC(=O)c2cc3sccc3n2CC)cc1OCC	.	50	.	.	.	.	.
CCc1ccc(-c2nc(CN3CCC(C(=O)N4CCN(c5ccccc5)CC4)CC3)c(C)o2)cc1	.	42	.	.	.	.	.
O=C(NCCc1ccccc1)c1ccc(Cl)c(S(=O)(=O)N2CCCC2)c1	/	/	.	.	.	/	/
COc1cc(CCC(=O)Nc2ccc(S(=O)(=O)N3CCCC3)cc2)cc(OC)c1OC	.	.	.	.	.	/	/
COC(=O)[C@]12CCCCC=C1N(CCc1ccc(OC)c(OC)c1)C(=O)[C@H](CC(=O)NCc1cccc3ccccc13)C2	.	.	/	/	.	/	/
Cc1ccc(NC(=S)N(CCCN2CCCC2)Cc2cccn2Cc2ccc(Cl)cc2)cc1C	.	.	.	.	.	/	/
c1ccc(C(Cc2nc(-c3ccncc3)no2)c2ccccc2)cc1	.	56	.	.	.	.	41
CC(=O)N1CCCC(c2cc(C(=O)Nc3ccccc3)no2)C1 (stereo unspecified)	.	41.0	.	.	.	16.6	59.1
NC(=O)c1ccsc1NC(=O)COC(=O)Cc1cccc2ccccc12	.	53	.	.	.	.	39
COC(=O)[C@]12C[C@H](CC(=O)N3CCN(C(=O)c4ccco4)CC3)C(=O)N(Cc3ccc4c(c3)OCO4)C1=C[C@H](C(C)C)O[C@@H]2C1CC1	.	.	/	/	/	/	/
COc1cc(SC)ccc1C(=O)N1CCN(Cc2ccc3c(c2)OCO3)CC1	.	48	.	.	.	.	.
O=C(Nc1ccc(N2C(=O)CC(c3ccccc3)C2=O)c(Cl)c1)c1ccccn1 (stereo unspecified)	/	.	/	/	/	/	/
O=C(NCc1cccnc1)/C(=C/c1ccc(-c2cccc(Cl)c2)o1)S(=O)(=O)c1ccccc1	.	.	.	.	.	/	/
O=C(C1CCCN(S(=O)(=O)c2ccccc2[N+](=O)[O-])C1)N1CCN(Cc2ccccc2)CC1 (stereo unspecified)	.	.	/	/	/	/	/
Cc1ccc(S(=O)(=O)NCc2ccncc2)cc1	.	57	.	.	.	.	40
COC(=O)c1c(-c2cccc3ccccc23)csc1NC(=O)Cc1ccc(OC)c(OC)c1	.	41.3	.	.	.	.	.
c1ccn(-c2ccc(-c3noc(CCc4ccncc4)n3)cc2)c1	.	50.8	/	/	/	.	.
O=C(N1CCc2ccccc2C1)n1cc(C(O)(c2ccccc2)c2ccccc2)nn1	/	.	/	/	/	/	/
COC(=O)c1cnn(-c2ccc(Cl)cc2)c1/C=N/NC(N)=S	.	43	.	.	.	.	.
Cc1ccc(-c2nn3c(C)nnc3s2)cc1NC(=O)c1ccc(-c2ccc(Cl)cc2Cl)o1	.	.	.	.	.	/	/
CCc1ccn2cc(-c3cc(-c4ccccc4)no3)nc2c1	74	88	.	.	.	18	67
SMILES	NCOA2 inhibitor	COUP-TFII inh	NCOA1 inh	SRC3 inh	LRH-1 inv ag	Gal4-VP16 ctr	COUP-TFII conf
CCOC(=O)CNC(=O)CSc1nnc(-c2cccs2)o1	.	.	/	/	/	/	/
O=c1cc[nH]c2ccc(Cl)cc12	.	.	.	.	.	/	/
Cn1c(=O)n(C)c2cc([N+](=O)[O-])c(N3CCN(C(=O)c4ccccc4Cl)CC3)cc21	.	45	.	.	.	.	.
CC(=O)c1cccc(NC(=O)C2Cc3c(-c4ccccc4Oc4ccccc4)ccnc3O2)c1 (stereo unspecified)	.	41	.	.	.	.	.
Cc1ccc2cccc(S(=O)(=O)N3CCCc4ccccc43)c2n1	.	39	.	.	.	.	.
COc1cc(CCC(=O)OCC(=O)Nc2sccc2C(N)=O)cc(OC)c1OC	.	39	.	.	.	.	.
COc1ccc(-n2c(C)c([N+](=O)[O-])c3ccc(O)c(CN(C)C)c32)cc1	54	41	69	.	.	29	.
CC(Sc1nnc2c(n1)[nH]c1ccccc12)C(=O)NC1CCCCC1 (stereo unspecified)	.	.	.	.	.	/	/
CCCCOCCCNC(=O)C[C@H]1C[C@@]2(C(=O)OCC)CCCC3=C2N(CCC3)C1=O	.	.	/	/	/	/	/
Nc1nc(N)nc(-c2cc([N+](=O)[O-])ccc2O)n1	.	.	.	.	.	/	/
CC1=CC2C3C(=O)N(c4ccccc4)C(=O)C3C1C(=O)C2(O)C(C)C (stereo unspecified)	.	.	/	/	/	/	/
Cn1nc(C(C)(C)C)cc1C(=O)NCC1CCN(C(=O)C(=O)c2cc3ccccc3o2)CC1	.	41	/	/	/	.	.
Cc1cc(N2CCCC2)ccc1NC(=O)COc1cccc(C(F)(F)F)c1	.	40.0	.	.	.	.	.
C=CCN(c1ccccc1OC)S(=O)(=O)c1ccc(Cl)c(C(=O)Nc2ccc(N3CCOCC3)cc2)c1	.	42.5	.	.	.	.	.
O=C(Nc1ccc2cn[nH]c2c1)c1c(Cl)cccc1Cl	.	.	.	.	.	/	/
COc1ccc(CC(=O)Nc2cccc(SC)c2)cc1OC	.	41	.	.	.	17	38
CCN(CC)c1ccc(C=Nn2c(-c3ccc(F)cc3)n[nH]c2=S)c(O)c1	.	.	/	/	/	/	/
Cc1cc(C(=O)COC(=O)c2cc(O)c3ccccc3c2O)c(C)n1CC1CCCO1 (stereo unspecified)	/	/	.	.	.	/	/
Cc1ccc(NC(=O)CSc2nnc(-c3cccnc3)n2Cc2ccco2)c(C)c1	.	.	/	/	/	/	/
COc1ccccc1OCc1ccc(C(=O)Nc2ccncc2)o1	.	39	.	.	.	.	.
CC(C)CNS(=O)(=O)c1ccc(CCC(=O)N2CCN(c3ccccc3)CC2)cc1	.	.	.	.	.	/	/
Cc1cc(C)n2c(Nc3ccc4c(c3)OCCO4)c(-c3ccc(C)o3)nc2n1	.	.	.	.	.	/	/
CCCCCc1ccc(OCCCC[n+]2ccc(C)cc2)c(CCCCC)c1	.	56.3	.	.	.	20.6	.
CC(C)(C)OC(=O)NCc1cc(F)ccc1/C=C/S(=O)(=O)NCc1ccc(F)cc1	.	.	/	/	/	/	/
Cc1ccc(-n2c(SCC(=O)Nc3ccc(S(=O)(=O)Nc4nccs4)cc3)nnc2-c2cccs2)cc1	.	.	/	/	/	/	/
Cc1ccc(NC(=O)c2cnc(N3CCN(c4ccccn4)CC3)c3ccccc23)c(Br)c1	.	38.3	.	.	.	.	39.2
CC(C)(C)NC(=O)COc1ccc(CNc2ncn[nH]2)cc1	.	.	.	.	.	/	/
